# “And” between values parts separate entries of the source, which are not always exact repeats. Identical values can stand only once. The panel holds about 83,000 compounds, 20% with a hit somewhere; the sample as a whole holds those more often.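 96-well plates, one dose, 48 hours. Percent growth reported; active if below 10.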 The source made the active and inactive calls.
# Test system: MDA-MB-468 breast
# Assay: NCI-60 one-dose screen, 48 h (100 = growth as untreated, 0 = no growth, -100 = all killed)
# Conditions: 10 µM unless noted
row,Compound,growth
1,CCCCCc1ccc(S(=O)(=O)Nc2cccc(-c3csc(NCCN4CCN(C)CC4)n3)c2)cc1,87.3% (inactive)
2,CCOC(=O)c1c(C)nc2ccccc2c1/C=C/c1ccccc1,24.7% (inactive)
3,CCNC(=O)Nc1ccc(-c2nc3c(c(N4CCOC[C@@H]4C)n2)CCN(C2COC2)C3)cc1,13.5% (inactive) and -25.6% (active)
4,COc1ccc2c(c1)oc1c(C)c3c(c(C)c12)C(=O)N(CCOS(C)(=O)=O)C3=O,127% (inactive)
5,O=S(=O)(CCN1CCOCC1)Nc1cncc(-c2ccc3ncnc(Nc4ccc(F)c(Cl)c4)c3c2)c1,-23.1% (active)
6,O=C(Oc1ccc[nH]c1=O)c1cc([N+](=O)[O-])cc([N+](=O)[O-])c1,119% (inactive)
7,COc1ccc2c(c1)C(C)Cc1c(Cl)ncnc1N2C (configuration not stated),-47.7% (active)
8,Cc1ccc(C(=O)c2ccccc2)c(C)c1,111% (inactive)
9,CC(=O)c1cc2c(N)c(C(=O)Nc3cncc4ccccc34)sc2nc1C,97% (inactive)
10,NS(=O)(=O)N(c1cc(C(F)(F)F)cc(C(F)(F)F)c1)C1CCN(Cc2ccc(F)cc2)CC1,52.9% (inactive)
11,NC(=S)N/N=C/c1ccc(Cl)cc1,97.3% (inactive)
12,Cc1nn(-c2ccc(Br)cc2)c2nc3c(nc12)C(=O)C(=O)c1ccccc1-3,95.1% (inactive)
13,CC(=O)O[C@H]1CC[C@]2(C)[C@H]3CC=C4[C@@H]5CC(C)(C)CC[C@]5(C(=O)N5CCN(CCC#N)CC5)CC[C@@]4(C)[C@]3(C)CC[C@H]2C1(C)C,32.2% (inactive)
14,NC(=S)N/N=C\c1nccc2c(C(F)(F)C(F)(F)C(F)(F)F)cccc12,-69.7% (active)
15,COc1ccccc1C(=O)Nc1cccc(-c2cc(=O)c3c(OC)c(OC)c(OC)cc3o2)c1,39.2% (inactive)
16,COc1ccc(C2CC(=O)Nc3c2c(C)nn3-c2nc3ccccc3[nH]2)cc1 (configuration not stated),101% (inactive)
17,COc1ccc(-c2cnnn2-c2nonc2-n2cccc2)cc1,4.28% (active)
18,COc1ccc(C(=O)c2cc3c(N)c(C(=O)Nc4ccc(C)cc4)sc3nc2C)cc1,-16.8% (active)
19,C[C@H]1[C@H]2[C@H]3CC[C@@H]4[C@@]5(C)CC[C@H](O)C(C)(C)[C@@H]5CC[C@@]4(C)[C@]3(C)CC[C@]23CO[C@]1(C)[C@@H](C(=O)/C=C\c1cccnc1)C3,20.5% (inactive)

row,Compound,growth
1,CCOC(=O)CCN(CC(C)C)C(=S)Nc1ccccc1,104% (inactive)
2,CCOC(=O)c1c(C)cc(=O)oc1C,105% (inactive)
3,CN(C)CCCC1(c2ccc(F)cc2)OCc2cc(-c3ccc(C(F)(F)F)nc3)ccc21 (configuration not stated),73.3% (inactive)
4,O=C(CCCSc1nc(-c2ccccc2)cc(-c2ccccc2)n1)NO,-38% (active)
5,Clc1ccc(N2CCN(CCCN3CCN(c4cccc(Cl)c4)CC3)CC2)cc1,23.5% (inactive)
6,Clc1nc(-c2cccnc2)nc2sc3c(c12)CCCCCC3,95.1% (inactive)
7,CCCCCCCC/C=C/CCCCCCCC1=NC(C)(C)CN1C(C)(C)CO,-91.5% (active)
8,O=c1[nH]c(Cc2nc3ccccc3s2)nc2cc(Br)ccc12,92.4% (inactive)
9,COc1ccc(-n2nc(C)c3c(Nc4ccc(NC(=O)Nc5ccc(Cl)c(C(F)(F)F)c5)cc4)ncnc32)cc1,-19.9% (active)
10,COc1ccc2c(c1)C(C)Cc1c(ncnc1-n1cnc3cc(C)ccc31)N2C (configuration not stated),7.23% (active)
11,Cn1c(N)c(N=O)c(=O)n(C)c1=O,122% (inactive) and 112% (inactive)
12,CCCCC/C=N/Nc1nc(C)cc(=O)[nH]1,105% (inactive)
13,C=CCn1c(SCC(=O)Nc2cccc(C(=O)/C=C/c3cccc([N+](=O)[O-])c3)c2)nc2ccccc2c1=O,89.2% (inactive)
14,CCOC(=O)NC(C)C,96.4% (inactive)
15,CCOC(=O)C1=CC(=O)CC(C)(C)O1,117% (inactive) and 108% (inactive)
16,C/C(=N\NC(=S)N1CC2CCC(CC2)C1)c1ccccn1,-14.9% (active)
17,CCOC(=O)c1ccc(Nc2ccnc(SCC(=O)c3ccc(C#N)cc3)n2)cc1,48.1% (inactive)
18,C=C(NC(=O)C(=C)NC(=O)c1csc(C2=NC3c4csc(n4)C4NC(=O)c5csc(n5)C(C(C)(O)C(C)O)NC(=O)C5CSC(=N5)C(=CC)NC(=O)C(C(C)O)NC(=O)c5csc(n5)C3(CC2)NC(=O)C(C)NC(=O)C(=C)NC(=O)C(C)NC(=O)C(C(C)CC)NC2C=Cc3c(C(C)O)cc(nc3C2O)C(=O)OC4C)n1)C(N)=O (configuration not stated),-55.6% (active)
